# In all, about 81,000 sequences were measured (“one-hybrid fitness for binding NBS DNA”: median about -0.1, highest 2% from about 0.36 on). The entries come from a sample that favours the highest values as a whole.
# B1: Caulobacter ParB omega fusion; a variant is named by its letters at X, in order, B8GW30 (parent)
# chain: MESVVVGEPGMSEGRRGLGRGLSALLGEVDAAPAQAPGEQLGGSREAPIEILQRNPDQPRRTFREEDLEDLSNSIREKGVLQPILVRPSPDTAGEYQIVAGERAWRAAQRAGLKTVPIMVRELDDLAVLEIGIIENVQRADLNVLEEALSYKVLMEKFERTQENIAQTIGKSXSHVANXMRLLXLPDEVQSYLVSGELTAXHARAIAAAADPVALAKQIIEGGLSVRETEALARKAPNLSAGKSKGGRPPRVKDTDTQALESDLSSVLGLDVSIDHRGSTGTLTITYATLEQLDDLCNRLTRGI
# Variants of: B1
# Experiment: one-hybrid fitness for binding NBS DNA (the Noc-binding site; scaled: cognate 1, non-cognate 0); higher = stronger binding
# Conditions: with NBS DNA site
# Procedure, shortened: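 In E. coli USO, a HIS3 reporter with its site placed 19 bp from the promoter was used to select Caulobacter ParB variants randomised at four specificity codons. Growth lasted 48 hours at 37°C on histidine-free M9 containing 0.1 mM IPTG and 5 mM 3-AT. Fitness was taken as the log change in variant-to-wild-type read ratio from Illumina sequencing of pre- and post-selection plasmids, rescaled between the non-cognate and cognate sites.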
row,Variant,one-hybrid fitness for binding NBS DNA
1,ATLR,≤ 0.2
2,IYRI,≤ 0.2
3,AKFY,≤ 0.2
4,IYLA,≤ 0.2
5,KPSG,≤ 0.2
6,GTKT,≤ 0.2
7,SIIE,≤ 0.2
8,QRTN,0.429
9,QCTC,≤ 0.2
10,QRTP,0.263
11,QRTK,0.414
12,QPTC,≤ 0.2
13,QRTD,0.259
14,QPTH,≤ 0.2
15,QCTK,≤ 0.2
16,QPTK,≤ 0.2
17,QRTC,0.395
18,QRTH,0.57
19,QCTH,0.295
20,LCDV,≤ 0.2
21,ANGR,≤ 0.2
22,WTTR,≤ 0.2
23,MSHC,0.26
24,SNER,≤ 0.2

row,Variant,one-hybrid fitness for binding NBS DNA
1,FAVS,≤ 0.2
2,FHLT,≤ 0.2
3,QRTY,0.519
4,QPTY,≤ 0.2
5,EFTS,≤ 0.2
6,EFTN,0.392
7,QCTY,0.225
8,EFTH,≤ 0.2
9,PRAG,≤ 0.2
10,GACS,≤ 0.2
11,RHMP,≤ 0.2
12,RKMP,≤ 0.2
13,RCMR,0.461
14,RTMR,0.503
15,RHMN,≤ 0.2
16,RKMH,0.214
17,RTMP,≤ 0.2
18,RLMR,0.341
19,RPMR,≤ 0.2
20,RKMR,0.577
21,RHMR,0.368
22,RTMN,≤ 0.2
23,SFRE,≤ 0.2
24,NGWG,≤ 0.2

row,Variant,one-hybrid fitness for binding NBS DNA
1,SIAC,≤ 0.2
2,KQGK,≤ 0.2
3,IDPS,≤ 0.2
4,ICRN,≤ 0.2
5,NDES,≤ 0.2
6,PLNE,≤ 0.2
7,RGAY,≤ 0.2
8,IIPP,≤ 0.2
9,THSS,≤ 0.2
10,NHMG,≤ 0.2
11,RRMR,0.723
12,RRMQ,0.253
13,RQMD,≤ 0.2
14,RIMR,0.319
15,RQMP,≤ 0.2
16,RSMR,0.369
17,RAMR,0.341
18,RRMF,≤ 0.2
19,RQMR,0.385
20,VAIA,≤ 0.2
21,LTDL,≤ 0.2
22,HGGT,≤ 0.2
23,AFTK,≤ 0.2
24,SQEG,≤ 0.2

row,Variant,one-hybrid fitness for binding NBS DNA
1,CATP,≤ 0.2
2,LHPG,≤ 0.2
3,CDGK,≤ 0.2
4,SSSM,≤ 0.2
5,GDDT,≤ 0.2
6,QKAT,0.543
7,QKFS,0.277
8,QKFT,0.366
9,QKAG,≤ 0.2
10,QKFF,≤ 0.2
11,QKAC,≤ 0.2
12,SHPD,≤ 0.2
13,QKML,≤ 0.2
14,HTHP,≤ 0.2
15,RGSE,≤ 0.2
16,SGGC,≤ 0.2
17,TILG,≤ 0.2
18,LRDT,≤ 0.2
19,RTGI,≤ 0.2
20,RYKS,0.57
21,RYKC,0.367
22,RYYC,≤ 0.2
23,RYVH,≤ 0.2
24,RYKP,≤ 0.2

row,Variant,one-hybrid fitness for binding NBS DNA
1,RYKH,0.396
2,RYKD,≤ 0.2
3,RYKN,0.218
4,RYVC,≤ 0.2
5,KHNS,≤ 0.2
6,NLKT,≤ 0.2
7,YEHY,≤ 0.2
8,ADVD,≤ 0.2
9,SIIV,≤ 0.2
10,DVHC,≤ 0.2
11,VIQR,≤ 0.2
12,YNMS,≤ 0.2
13,QCRY,0.637
14,QKRY,0.518
15,QLYY,≤ 0.2
16,QPRY,≤ 0.2
17,QKYY,≤ 0.2
18,QLDY,≤ 0.2
19,QTWY,≤ 0.2
20,QLRY,0.451
21,QCYY,0.275
22,QTYY,0.262
23,QTRY,0.685
24,QKDY,≤ 0.2

row,Variant,one-hybrid fitness for binding NBS DNA
1,GQTS,≤ 0.2
2,PQAC,≤ 0.2
3,GTQM,≤ 0.2
4,HAAV,≤ 0.2
5,KEKL,≤ 0.2
6,GHAV,≤ 0.2
7,VLHR,≤ 0.2
8,PYWE,≤ 0.2
9,HKSN,≤ 0.2
10,MTAW,≤ 0.2
11,VLNA,≤ 0.2
12,TGSV,≤ 0.2
13,QIRY,0.378
14,QMRY,0.566
15,QAFN,≤ 0.2
16,QIYY,≤ 0.2
17,QMDY,≤ 0.2
18,QIHY,≤ 0.2
19,QAAY,≤ 0.2
20,QARY,0.499
21,QMYY,≤ 0.2
22,QAFY,0.396
23,QAYY,≤ 0.2
24,QADY,≤ 0.2

row,Variant,one-hybrid fitness for binding NBS DNA
1,WTQT,≤ 0.2
2,RKML,≤ 0.2
3,FQSI,≤ 0.2
4,MFAL,≤ 0.2
5,SWRR,≤ 0.2
6,QHYY,≤ 0.2
7,QHDY,≤ 0.2
8,QSYY,≤ 0.2
9,QSRY,0.505
10,QSDY,≤ 0.2
11,QHRY,0.488
12,YIRY,≤ 0.2
13,KRDT,0.421
14,DRDT,≤ 0.2
15,KCNT,0.207
16,NRDT,≤ 0.2
17,NRNT,≤ 0.2
18,KRNT,0.617
19,MDAV,≤ 0.2
20,TRPC,≤ 0.2
21,QHTP,≤ 0.2
22,QSTS,0.364
23,QKTD,≤ 0.2
24,QPTS,≤ 0.2

row,Variant,one-hybrid fitness for binding NBS DNA
1,QMTD,≤ 0.2
2,QMTH,≤ 0.2
3,QKTS,0.475
4,QHTN,≤ 0.2
5,QMTS,0.403
6,QCTS,0.458
7,QKTN,≤ 0.2
8,QHTS,0.372
9,IAMY,≤ 0.2
10,QCIF,≤ 0.2
11,PRQG,≤ 0.2
12,VKPT,≤ 0.2
13,YCVL,≤ 0.2
14,DHNQ,≤ 0.2
15,SNYG,≤ 0.2
16,PCIT,≤ 0.2
17,NGMR,≤ 0.2
18,RLHW,≤ 0.2
19,LRLN,≤ 0.2
20,RGQR,≤ 0.2
21,QHWR,0.363
22,QHGD,≤ 0.2
23,QHGR,0.546
24,QHHQ,≤ 0.2

row,Variant,one-hybrid fitness for binding NBS DNA
1,QHRN,0.334
2,QHGN,≤ 0.2
3,QHYR,0.471
4,QHRR,0.989
5,QHHR,0.571
6,QHHN,≤ 0.2
7,QHIR,0.352
8,QHPR,0.248
9,IYTG,≤ 0.2
10,QEPT,≤ 0.2
11,QKVW,≤ 0.2
12,HKNP,≤ 0.2
13,NTTN,≤ 0.2
14,VWNG,≤ 0.2
15,CAIM,≤ 0.2
16,PVVW,≤ 0.2
17,YKVT,≤ 0.2
18,VSTT,≤ 0.2
19,QSTN,≤ 0.2
20,QLTP,≤ 0.2
21,QSTH,≤ 0.2
22,QPTT,≤ 0.2
23,QCTT,0.486
24,QLTT,0.393

row,Variant,one-hybrid fitness for binding NBS DNA
1,QMTT,0.463
2,QLTS,0.307
3,QMTQ,≤ 0.2
4,QITT,0.314
5,QSTT,0.403
6,QMTL,≤ 0.2
7,LYGT,≤ 0.2
8,ACDR,≤ 0.2
9,DHGS,≤ 0.2
10,GRAP,≤ 0.2
11,MVHG,≤ 0.2
12,SQHN,≤ 0.2
13,QATD,≤ 0.2
14,QKTT,0.56
15,QKTP,≤ 0.2
16,QNTT,≤ 0.2
17,QKTM,≤ 0.2
18,QTTY,0.301
19,QTTG,≤ 0.2
20,QATT,0.379
21,DRTT,≤ 0.2
22,QATH,≤ 0.2
23,QTTT,0.603
24,QRTT,0.759

row,Variant,one-hybrid fitness for binding NBS DNA
1,ERNT,≤ 0.2
2,SKLS,≤ 0.2
3,CYAV,≤ 0.2
4,RIEC,≤ 0.2
5,GTHW,≤ 0.2
6,QHTT,0.412
7,QHTM,≤ 0.2
8,QHTY,≤ 0.2
9,KWAC,≤ 0.2
10,TYFR,≤ 0.2
11,RCKI,≤ 0.2
12,RRKI,0.607
13,RRVI,≤ 0.2
14,RRRI,0.451
15,RREI,≤ 0.2
16,RRYI,≤ 0.2
17,VLSD,≤ 0.2
18,DRYG,≤ 0.2
19,SACR,≤ 0.2
20,CRNI,≤ 0.2
21,ARTS,≤ 0.2
22,NRFT,≤ 0.2
23,DRFT,≤ 0.2
24,KCAT,≤ 0.2

row,Variant,one-hybrid fitness for binding NBS DNA
1,KRAT,0.572
2,KRAH,≤ 0.2
3,KRFT,0.565
4,ERLC,≤ 0.2
5,DGPR,≤ 0.2
6,DMRT,≤ 0.2
7,QMHQ,≤ 0.2
8,QTLT,0.527
9,QMYT,0.436
10,QMET,0.295
11,QMRT,0.79
12,QMCT,0.339
13,QMWT,0.36
14,QMHG,≤ 0.2
15,QTLK,≤ 0.2
16,QMHT,0.497
17,KGMW,≤ 0.2
18,IVAT,≤ 0.2
19,PGEM,≤ 0.2
20,MPVM,≤ 0.2
21,GHRC,≤ 0.2
22,NPHC,≤ 0.2
23,QMAF,≤ 0.2
24,QMND,≤ 0.2

row,Variant,one-hybrid fitness for binding NBS DNA
1,QMSF,≤ 0.2
2,QSLT,0.327
3,QMDT,0.345
4,QMAG,≤ 0.2
5,QMAT,0.505
6,QMST,0.457
7,QCLT,0.487
8,QPLT,≤ 0.2
9,QMNT,0.52
10,QMSG,≤ 0.2
11,CHMT,≤ 0.2
12,EHDV,≤ 0.2
13,SSEQ,≤ 0.2
14,GTKR,0.255
15,RILE,≤ 0.2
16,RWLC,≤ 0.2
17,ADHS,≤ 0.2
18,SITC,≤ 0.2
